Compound activity as filed in PubChem BioAssay.
AHR act: activates the human aryl hydrocarbon receptor | AHR-responsive luciferase reporter cells, luminescence | activation, % at 5 µM | actives 2.5% (n = 320,000); in the data active = activation above about 47%;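 also: 0% = vehicle wells and 100% = reference agonist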
Target sequence (P35869 whole entry, looked up): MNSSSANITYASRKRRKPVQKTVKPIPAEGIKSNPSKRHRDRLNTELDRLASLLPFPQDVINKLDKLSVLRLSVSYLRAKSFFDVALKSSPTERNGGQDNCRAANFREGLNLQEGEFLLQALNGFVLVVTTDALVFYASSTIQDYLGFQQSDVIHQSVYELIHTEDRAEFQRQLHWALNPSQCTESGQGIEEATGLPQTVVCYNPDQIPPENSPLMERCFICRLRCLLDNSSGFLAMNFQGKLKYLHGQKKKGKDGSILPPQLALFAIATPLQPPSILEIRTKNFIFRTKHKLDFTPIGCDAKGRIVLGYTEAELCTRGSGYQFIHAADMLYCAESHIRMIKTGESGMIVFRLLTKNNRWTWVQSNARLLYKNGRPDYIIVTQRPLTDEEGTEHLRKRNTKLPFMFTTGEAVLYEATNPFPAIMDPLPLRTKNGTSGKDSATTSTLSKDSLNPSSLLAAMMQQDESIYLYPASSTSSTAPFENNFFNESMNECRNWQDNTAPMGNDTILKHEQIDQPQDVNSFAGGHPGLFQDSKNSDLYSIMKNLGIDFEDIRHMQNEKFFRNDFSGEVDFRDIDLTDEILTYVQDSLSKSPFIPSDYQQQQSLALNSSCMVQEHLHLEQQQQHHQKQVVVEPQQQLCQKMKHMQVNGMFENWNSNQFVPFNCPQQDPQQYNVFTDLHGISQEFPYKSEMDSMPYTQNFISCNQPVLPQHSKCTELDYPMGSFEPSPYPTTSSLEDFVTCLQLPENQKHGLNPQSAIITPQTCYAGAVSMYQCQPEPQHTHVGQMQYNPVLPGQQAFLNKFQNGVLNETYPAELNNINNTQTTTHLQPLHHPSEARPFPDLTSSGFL
HSF1 activator: increases HSF-1 driven luciferase reporter signal. NIH3T3-HGL HSF-1 luciferase reporter, MG132, 8 h; 100% = twice DMSO control signal. activation, % at 9 µM. actives 1.7% (n = 300,000). AID 504408;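 active = mean replicate activation of at least 50% with a set share of replicates each reaching 50%; inconclusive = only one of those two conditions met; inactive = mean below 50% and too few replicates reaching it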;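 also: 0% = median of the neutral control wells and 100% = twice that signal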
HSF1 inhib: HSF1 inhibition; NIH3T3-HGL HSE-luciferase, MG132-induced, luminescence 8 h; stronger effect = lower value; activity change, negative = inhibition, % at 7.5 µM (by protocol); actives 0.77% (n = 300,000); AID 2098;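 active = more than half of replicate wells show activity change below -50%, luminescence cut by over half; inconclusive = some wells, but at most half, below -50%; inactive = no replicate well below -50%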;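 also: luciferase reports HSF-1 transcriptional activity via heat shock element; 0% = median of DMSO wells and -100% = zero luminescence signal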
GAA850 FXN act: frataxin GAA850 promoter activation; HEK293 lucGAA850 FXN promoter luciferase reporter, 24 h; percent of 10 µM SAHA response; activation, % at 6 µM; actives 0.56% (n = 360,000); AID 540364;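 active = activation above the average of all compounds screened plus 3 SD, cutoff fixed separately per campaign, cut at about 7.5% in these data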;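 also: 0% = DMSO wells and 100% = 10 µM SAHA wells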
Starred values were filed as active, the others as inactive; u = inconclusive; x = no result given. A selection: hits, their analogues and other compounds. The true share with any hit is near 4.6%.

SMILES | AHR act | HSF1 activator | HSF1 inhib | GAA850 FXN act
CC1CN(c2nc(Nc3ccccc3F)nc(N)c2[N+](=O)[O-])CC(C)O1 (centres undefined) | 7.3 | 0.1 | 0.4 | 5.8
CC12C(=O)N(NC(=O)c3ccncc3)C(=O)C1C1C=CC2C1 (centres undefined) | 1.4 | 39.9 | 2.6 | -2.6
COc1ccc(NC(=O)CSc2ccc3c4c(cccc24)C(=O)c2ccccc2-3)cc1 | 3.2 | 58.5* | 12.1 | -0.7
Cc1cc(NC(=O)Nc2cccc(C)c2C)no1 | 51.6* | -2.9 | 2.9 | -0.8
COc1ccc(NC(=O)C(=O)NCCCO)cc1Cl | 61.6* | 11.2 | 4.5 | 0.7
CC1(C)C(=O)Nc2ccccc2N1C(=O)Cn1ncc(Cl)c(Cl)c1=O | -1.6 | 54.0* | 29.0 | 7.2
CCCCCn1c(Sc2nc3ccccc3s2)nc2c1c(=O)[nH]c(=O)n2C | 16.3 | 58.2* | 36.9 | 4.9
Cc1ccc(CN2C(=O)C(Cc3ccccc3)Nc3ncnc(N4CCN(c5ccccc5)CC4)c32)cc1 (centres undefined) | 2.1 | 24.5 | 6.4 | -1.3
S=C(NCc1ccncc1)Nc1ccc(Cl)cc1Cl | 13.4 | 26.7 | 9.1 | -0.9
O=C(O)C1CC1C(=O)N1CCN(c2ccc(Cl)c(Cl)c2)CC1 (centres undefined) | -0.9 | -22.3 | -3.6 | 2.9
Cc1cc(C)nc(N/N=C/c2cc3c(cc2[N+](=O)[O-])OCO3)n1 | 10.1 | -10.2 | -9.1 | 2.0
CC(=O)n1cc([C@@H]2C=C(C(=O)NCc3ccccc3)O[C@H](OCc3ccc(CO)cc3)C2)c2ccccc21 | 66.3* | -16.7 | -0.1 | -5.0
COc1ccc(OC)c(NC(=O)c2cccnc2Sc2cc(C)ccc2C)c1 | 6.5 | -10.2 | -0.2 | 5.3
CCN(CC)c1ccc(/C=N/NC(=O)Nc2nonc2N)cc1 | 67.4* | 32.8 | 6.1 | 2.8
CCOC(=O)c1nnn(-c2nonc2N)c1CN(CC)CC | 1.6 | -6.2 | 2.9 | 2.8
CSc1ccccc1OCc1cc(C(=O)N2CCC(Oc3cccnc3)CC2)no1 | -0.1 | 23.5 | 11.9 | 1.6
COc1cc2c(cc1NC(=O)Nc1ccccc1)oc1ccccc12 | 47.9* | -3.4 | 10.1 | 0.8
Cc1cc2ccccn2c1C(=O)Nc1ccc(Cl)cc1 | 37.7 | 23.6 | 6.1 | 2.0
COc1cccc(/C=N/NC(=S)Nc2cccnc2)c1 | 58.3* | 13.8 | 10.5 | 3.8
CC(C)CNC(=O)CSc1ccc(S(=O)(=O)N(C)C2CCCCC2)cn1 | x | x | x | 2.2
CC1C/C(=C/c2ccco2)C(=O)/C(=C/c2ccco2)C1 (centres undefined) | 11.6 | 2.4 | 2.1 | x
COc1ccc(CNc2ccc3c(c2)ncn3-c2ccccc2OC)cc1 | 0.6 | 14.9 | 8.4 | 3.3
CN(CC(=O)NC1CC1)S(=O)(=O)c1cc(Cl)ccc1Cl | x | 28.8 | 3.6 | 0.8
O=C(Nc1ccc(Cl)cc1)c1ccc2c(c1)OCO2 | -3.0 | 59.7* | 33.0 | -0.9
COCCn1nnnc1C(c1cc2cc(C)ccc2[nH]c1=O)N1CCc2ccccc21 (centres undefined) | 64.5* | -0.1 | 5.1 | 1.4
SMILES | AHR act | HSF1 activator | HSF1 inhib | GAA850 FXN act
CCc1ccc(NC(=O)C2CCC(CNC(=O)[C@@H]3Cc4ccccc4CN3)CC2)cc1 (some centres undefined) | 0.2 | -72.2 | -66.3* | 0.3
CC(=O)CCC(=O)N1CCCC(N2CCN(c3cccc(Cl)c3)CC2)C1 (centres undefined) | -1.7 | -6.7 | -3.8 | 1.3
Cc1occc1-c1nnc(SCC(=O)Nc2ccc(F)cc2)n1C | -5.8 | 3.0 | -5.6 | 1.7
COc1ccc(NC(=O)CCC(=O)c2cc(C)sc2C)cc1 | x | x | x | -0.5
Cc1cc(C)c2[nH]c(=O)c(CN(CC3CCCO3)C(=S)NCc3ccco3)cc2c1 (centres undefined) | 17.4 | 62.3* | 36.2 | 1.3
COc1ccc(C(=O)/C=C/Nc2c(C)n(C)n(-c3ccccc3)c2=O)c(OC)c1 | -1.0 | 0.5 | 5.7 | 1.1
S=c1[nH]nc(-c2ccccc2)n1Cc1ccccc1 | 1.1 | 5.9 | -4.6 | -0.7
O=C(NCCN1CCOCC1)c1cc(Cl)ccc1Cl | x | -4.2 | -7.2 | 1.1
Cc1ccc(N2C(=O)NC(NS(=O)(=O)c3ccccc3)(C(F)(F)F)C2=O)cc1 (centres undefined) | -0.5 | -82.4 | -79.3* | -0.4
COc1ccc(Br)cc1/C=N/NC(=O)c1ccc(COc2ccc3c(c2)CCC3)o1 | 62.0* | 15.6 | 17.3 | -0.1
COc1cc(NC(=O)c2ccccc2)c(OC)cc1NC(=O)Cc1ccc(Br)cc1 | 4.9 | -19.4 | 3.4 | 1.1
Cc1cc2nn(-c3ccccc3)nc2cc1NC(=O)c1cccs1 | 68.4* | 17.1 | 24.3 | 2.2
O=C(NCc1csc2ccc(Cl)cc12)Nc1ccccc1 | -8.0 | -1.5 | 1.3 | -0.4
C[C@H](CO)N1C[C@H](C)[C@@H](CN(C)S(=O)(=O)c2cccs2)Oc2ccc(NC(=O)Cc3ccccc3)cc2C1=O | -1.8 | x | x | -0.6
COc1ccc(NC(=O)CSc2nnc3n2CCCCC3)cc1S(=O)(=O)N1CCOCC1 | 2.4 | x | x | 2.2
COc1ccc(OC)c(Nc2nc(-c3sc(NC(=O)CC(C)C)nc3C)cs2)c1 | 73.4* | 0.7 | 2.3 | 0.0
C=CCn1c(O)c(N=NC(=O)CNC(=O)Cc2ccccc2)c2ccccc21 | 53.2* | 4.7 | -0.2 | 1.1
CCOC(=O)c1ccc(NC(=O)CSc2nnnn2C2CCCCC2)cc1 | 4.2 | -11.9 | -1.9 | 0.6
CCOC(=O)/C(=C\c1ccccc1)NC(=O)c1ccccc1 | 5.3 | 15.5 | 12.9 | 2.7
CCCCn1c(N)c(N(CC(C)C)C(=O)c2oc3c(Cl)cccc3c2C)c(=O)[nH]c1=O | 19.1 | -37.5 | u | 0.4
CC(C)CCNC(=O)CSc1nc2ccsc2c(=O)n1NC(=O)c1ccccc1 | -1.9 | -9.1 | -7.8 | -1.2
O=C(NNc1c2ccccc2nc2ccccc12)c1ccccc1O | 128.6* | 0.2 | 9.4 | 4.7
Cc1ccc(C(=O)Nc2nc3ccccc3s2)s1 | 78.8* | 35.8 | 15.4 | -1.7
CC(C)(C)CC(=O)NCCc1csc(-c2ccccc2)n1 | 4.5 | 63.4* | 40.7 | 5.8
c1ccc(CCN2CCN(c3ncnc4c3cnn4-c3ccccc3)CC2)cc1 | 8.9 | 23.8 | 9.1 | -0.4
SMILES | AHR act | HSF1 activator | HSF1 inhib | GAA850 FXN act
COc1cccc(/C=C2\N=C(SC)SC2=O)c1OC | 1.6 | 55.8* | 30.7 | -0.1
COc1ccc(NC(=O)N2CCc3ccccc32)cc1 | 15.9 | 65.0* | 25.4 | 3.2
c1ccc(-c2cn3ccccc3n2)cc1 | x | x | x | 3.6
COc1ccc2[nH]c3c(c2c1)CCN1C(=O)N([C@@H](C)C(=O)NCC2CCCO2)C(=O)[C@]31C (some centres undefined) | 5.6 | 13.9 | 0.8 | 0.0
N/C(=N\OC(=O)c1ccccc1Cl)c1ccncc1 | 58.8* | 33.8 | -3.3 | 3.4
CC(=O)c1cccc(NC(=O)CN2C(=O)COc3ccc(S(=O)(=O)N4CCOCC4)cc32)c1 | 1.8 | 22.1 | 8.8 | -3.3
Cc1cc(C)cc(-n2c(SCC(=O)NCc3ccco3)nc3ccccc3c2=O)c1 | -1.6 | x | x | 7.3
O=C(N/N=C/c1cc2c(cc1Br)OCO2)c1ccccn1 | 36.3 | 60.1* | 30.7 | 2.9
COCCn1nnnc1C(c1cc2cc(C)ccc2[nH]c1=O)N1CCCCCC1 (centres undefined) | 8.8 | -8.2 | 3.8 | -0.6
